In PubChem BioAssay (NCI):
The panel holds about 83,000 compounds, 20% with a hit somewhere; the sample as a whole holds those more often.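 The endpoint reported here, percent growth, reads 100 for growth as untreated, 0 for no net growth and -100 for all cells dead.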 Values without a mark were called inactive. Active and inactive are the calls of the source. How the source made its calls: active means growth percent below 10; inactive means the rest.

Each compound was assayed on SNB-75 CNS (assay: NCI-60 one-dose screen, 48 h (100 = growth as untreated, 0 = no growth, -100 = all killed)). Conditions: 10 µM unless noted.

SMILES | growth
c1ccc2cc(C[n+]3ccn(CCCCCCCn4cc[n+](Cc5ccc6ccccc6c5)c4)c3)ccc2c1 | -2.59% (active)
Cc1c(NCc2nnc3n(Cc4ccccc4)c(=O)c4c5c(sc4n23)CCCC5)c(=O)n(-c2ccccc2)n1C | 98%
N#CCNc1ccccc1N | 77.8%
Cc1cc(NC(=O)Nc2cc(Cl)ccc2C)no1 | 76.8%
COc1cc(C(=O)/C=C/c2cccnc2Nc2ccccc2)cc(OC)c1OC | -16% (active)
O=[N+]([O-])c1cnc(Sc2ccncn2)c([N+](=O)[O-])c1 | 95.2%
O=C(Nc1cccc2ccccc12)c1cc2c(cc1Br)OCO2 | 57.4%
CCCCCCCCCCC[C@@H](C[C@H]1OC(=O)[C@H]1CCCCCC)OC(=O)[C@@H](CC(C)C)NC=O | 82.4%
CCOC(=O)c1c2c(c(C)n1Cc1ccccc1)-c1nc(N)ncc1CC2 | 90.3%
Clc1ccc(CCC(Cn2ccnc2)Sc2c(Cl)cccc2Cl)cc1 (stereo unspecified) | 92.5%
CN1COc2ccc3ccccc3c2C1 | 72.1%
O=C(Nc1cccc([N+](=O)[O-])c1)c1cccc(C(=O)Nc2cccc([N+](=O)[O-])c2)c1 | -40.4% (active)
ClC1C2CC(c3ccccc32)C1Cl (stereo unspecified) | 102%
O=C1c2ccccc2-c2c1nc1ccccc1[n+]2[O-] | 103%
NC(=Nc1ccccc1)SCCCCSC(N)=Nc1ccccc1 | 68%
CC12CCC3C(CCC4CC(=O)/C(=C\O)CC43C)C1CCC(=O)O2 (stereo unspecified) | 97.5%
